Data from PubChem BioAssay (NCI).
The panel holds about 83,000 compounds, 20% with a hit somewhere; the sample as a whole holds those more often.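 For each line, cells grew in 96-well plates with the test compound present at a single concentration for 48 hours.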 Values without a mark were called inactive. Activity calls are given as the source filed them. Rule for the calls: active = growth percent below 10; inactive = the rest.

Assays:
Assay in all cases: NCI-60 one-dose screen, 48 h (100 = growth as untreated, 0 = no growth, -100 = all killed)
DU-145 prostate = conditions: 10 µM
K-562 leukemia = conditions: 10 µM
MALME-3M melanoma = conditions: 10 µM
MDA-MB-231 breast = conditions: 10 µM
RXF 393 renal = conditions: 10 µM
SF-268 CNS = conditions: 10 µM
SF-295 CNS = conditions: 10 µM
SF-539 CNS = conditions: 10 µM
UACC-257 melanoma = conditions: 10 µM
M14 melanoma = conditions: 10 µM
HCT-15 colon = conditions: 10 µM
HT29 colon = conditions: 10 µM
SNB-75 CNS = conditions: 10 µM
SNB-19 CNS = conditions: 10 µM
U251 CNS = conditions: 10 µM
PC-3 prostate = conditions: 10 µM
SK-MEL-5 melanoma = conditions: 10 µM
UACC-62 melanoma = conditions: 10 µM unless noted
LOX IMVI melanoma = conditions: 10 µM
SK-MEL-28 melanoma = conditions: 10 µM

Compound: S=c1nn[nH]c2ccccc12
- growth (DU-145 prostate): 120%
- growth (K-562 leukemia): 99%
- growth (MALME-3M melanoma): 148%
- growth (MDA-MB-231 breast): 93.4%
- growth (RXF 393 renal): 114%
- growth (SF-268 CNS): 110%
- growth (SF-295 CNS): 113%
- growth (SF-539 CNS): 105%
- growth (UACC-257 melanoma): 108%
- growth (M14 melanoma): 102%
- growth (HCT-15 colon): 103%
- growth (HT29 colon): 112%
- growth (SNB-75 CNS): 96.4%
- growth (SNB-19 CNS): 95.9%
- growth (U251 CNS): 103%
- growth (PC-3 prostate): 98.1%
- growth (SK-MEL-5 melanoma): 97.9%
- growth (UACC-62 melanoma): 99.2%
- growth (LOX IMVI melanoma): 93.6%
- growth (SK-MEL-28 melanoma): 126%

Compound: COc1cc2nc3cc([N+](=O)[O-])ccc3c(Cl)c2cc1OC
- growth (DU-145 prostate): 103%
- growth (K-562 leukemia): 98.8%
- growth (MALME-3M melanoma): 94.5%
- growth (MDA-MB-231 breast): 99.4%
- growth (RXF 393 renal): 120%
- growth (SF-268 CNS): 99.8%
- growth (SF-295 CNS): 103%
- growth (SF-539 CNS): 96.4%
- growth (UACC-257 melanoma): 93.1%
- growth (M14 melanoma): 96.6%
- growth (HCT-15 colon): 94.6%
- growth (HT29 colon): 105%
- growth (SNB-75 CNS): 104%
- growth (SNB-19 CNS): 106%
- growth (U251 CNS): 89.1%
- growth (PC-3 prostate): 90.9%
- growth (SK-MEL-5 melanoma): 99.1%
- growth (UACC-62 melanoma): 74.8%
- growth (SK-MEL-28 melanoma): 108%

Compound: COC(=O)c1ccc(NC(=O)CCl)cc1
- growth (DU-145 prostate): 103%
- growth (K-562 leukemia): 70.9%
- growth (MALME-3M melanoma): 79.9%
- growth (MDA-MB-231 breast): 64.9%
- growth (RXF 393 renal): 95.7%
- growth (SF-268 CNS): 89.5%
- growth (SF-295 CNS): 69.3%
- growth (SF-539 CNS): 96.7%
- growth (UACC-257 melanoma): 60.4%
- growth (M14 melanoma): 90.4%
- growth (HCT-15 colon): 61.7%
- growth (HT29 colon): 76.3%
- growth (SNB-75 CNS): 83%
- growth (SNB-19 CNS): 92.7%
- growth (U251 CNS): 26.2%
- growth (PC-3 prostate): 78.2%
- growth (SK-MEL-5 melanoma): 80.6%
- growth (UACC-62 melanoma): 72.2%
- growth (LOX IMVI melanoma): -19.8% (active)
- growth (SK-MEL-28 melanoma): 101%

Compound: C=C[Si](OC(C)=O)(OC(C)=O)OC(C)=O
- growth (DU-145 prostate): 116%
- growth (K-562 leukemia): 98.7%
- growth (MALME-3M melanoma): 85.6%
- growth (MDA-MB-231 breast): 118%
- growth (RXF 393 renal): 117%
- growth (SF-268 CNS): 99.4%
- growth (SF-295 CNS): 96.9%
- growth (SF-539 CNS): 96.8%
- growth (UACC-257 melanoma): 105%
- growth (M14 melanoma): 99.5%
- growth (HCT-15 colon): 103%
- growth (HT29 colon): 101%
- growth (SNB-75 CNS): 95.5%
- growth (SNB-19 CNS): 109%
- growth (U251 CNS): 100%
- growth (PC-3 prostate): 91.6%
- growth (SK-MEL-5 melanoma): 104%
- growth (UACC-62 melanoma): 116%
- growth (LOX IMVI melanoma): 98.4%
- growth (SK-MEL-28 melanoma): 104%

Compound: CC(C)=NNC(N)=S
- growth (DU-145 prostate): 88.3%
- growth (K-562 leukemia): 48.2%
- growth (MALME-3M melanoma): 78.4%
- growth (MDA-MB-231 breast): 83.8%
- growth (RXF 393 renal): 93.1%
- growth (SF-268 CNS): 90.7%
- growth (SF-295 CNS): 85.4%
- growth (SF-539 CNS): 108%
- growth (UACC-257 melanoma): 77.9%
- growth (M14 melanoma): 65.2%
- growth (HCT-15 colon): 73.5%
- growth (HT29 colon): 40.5%
- growth (SNB-75 CNS): 93.5%
- growth (SNB-19 CNS): 94.4%
- growth (U251 CNS): 88.2%
- growth (PC-3 prostate): 77.9%
- growth (SK-MEL-5 melanoma): 90.2%
- growth (UACC-62 melanoma): 91%
- growth (LOX IMVI melanoma): 69.7%
- growth (SK-MEL-28 melanoma): 94.1%

Compound: C/C(=N/NC(N)=O)c1ccco1
- growth (DU-145 prostate): 110%
- growth (K-562 leukemia): 88.3%
- growth (MALME-3M melanoma): 93.4%
- growth (MDA-MB-231 breast): 118%
- growth (RXF 393 renal): 108%
- growth (SF-268 CNS): 104%
- growth (SF-295 CNS): 104%
- growth (SF-539 CNS): 101%
- growth (UACC-257 melanoma): 83%
- growth (M14 melanoma): 91.8%
- growth (HCT-15 colon): 102%
- growth (HT29 colon): 99.5%
- growth (SNB-75 CNS): 91.5%
- growth (SNB-19 CNS): 101%
- growth (U251 CNS): 96.8%
- growth (PC-3 prostate): 76.3%
- growth (SK-MEL-5 melanoma): 105%
- growth (UACC-62 melanoma): 102%
- growth (LOX IMVI melanoma): 95.4%
- growth (SK-MEL-28 melanoma): 117%

Compound: O=C(O)c1ccnc(Br)c1
- growth (DU-145 prostate): 111%
- growth (K-562 leukemia): 109%
- growth (MALME-3M melanoma): 107%
- growth (MDA-MB-231 breast): 115%
- growth (RXF 393 renal): 106%
- growth (SF-268 CNS): 107%
- growth (SF-295 CNS): 100%
- growth (SF-539 CNS): 97.5%
- growth (UACC-257 melanoma): 104%
- growth (M14 melanoma): 107%
- growth (HCT-15 colon): 106%
- growth (HT29 colon): 110%
- growth (SNB-75 CNS): 89.5%
- growth (SNB-19 CNS): 103%
- growth (U251 CNS): 100%
- growth (PC-3 prostate): 86.1%
- growth (SK-MEL-5 melanoma): 93.5%
- growth (UACC-62 melanoma): 106%
- growth (SK-MEL-28 melanoma): 111%

Compound: COc1cc(C2c3cc4c(cc3C3OC(=O)C2C3CO)OCO4)cc(OC)c1OC (configuration not stated)
- growth (DU-145 prostate): -41.5% (active)
- growth (K-562 leukemia): 8.48% (active)
- growth (MALME-3M melanoma): 50.3%
- growth (MDA-MB-231 breast): 30.3%
- growth (RXF 393 renal): 57.9%
- growth (SF-268 CNS): 30.3%
- growth (SF-295 CNS): 3.2% (active)
- growth (SF-539 CNS): -7.04% (active)
- growth (UACC-257 melanoma): 57%
- growth (M14 melanoma): 12.1%
- growth (HCT-15 colon): 3.35% (active)
- growth (HT29 colon): -9.63% (active)
- growth (SNB-75 CNS): 53.4%
- growth (SNB-19 CNS): 46.6%
- growth (U251 CNS): 19.7%
- growth (PC-3 prostate): 19.2%
- growth (SK-MEL-5 melanoma): -0.321% (active)
- growth (LOX IMVI melanoma): 7.4% (active)
- growth (SK-MEL-28 melanoma): 49.4%
